Assays:
Test in all cases: growth AUC relative to DMSO control (median of replicates) (fraction); higher = more growth (less inhibition), active = hit call of the paper
Details in all cases: 20 µM; 24 h;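 active = AUC reduced over 20% with Padj below 0.05 in at least 2 of 3 replicates; inactive = otherwise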
Akkermansia muciniphila = tested on: Akkermansia muciniphila
Method in brief: (§1)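 OD600 was recorded every hour for 24 h in anaerobic monocultures of gut bacteria kept at 37 °C in mGAM, seeded at OD600 0.05 and given 20 µM compound in 1% DMSO. The area under each growth curve was scaled to the plate median of solvent-only wells, or to row and column medians for the industrial chemical plate. Before this step, the minimum OD was set to 0. Reported values are medians of three biological replicates run on separate days.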

Bacteroides caccae = tested on: Bacteroides caccae
Method in brief: as §1

Bacteroides clarus = tested on: Bacteroides clarus
Method in brief: as §1

Bacteroides dorei = tested on: Bacteroides dorei
Method in brief: as §1

Bacteroides stercoris = tested on: Bacteroides stercoris
Method in brief: as §1

[1] = tested on: Bacteroides thetaiotaomicron
Method in brief: as §1

Bacteroides uniformis = tested on: Bacteroides uniformis
Method in brief: as §1

[2] = tested on: Bifidobacterium longum subsp. longum
Method in brief: as §1

Clostridium difficile = tested on: Clostridium difficile
Method in brief: as §1

Collinsella aerofaciens = tested on: Collinsella aerofaciens
Method in brief: as §1

Coprococcus comes = tested on: Coprococcus comes
Method in brief: as §1

Escherichia coli ED1a = tested on: Escherichia coli ED1a
Method in brief: as §1

Escherichia coli IAI1 = tested on: Escherichia coli IAI1
Method in brief: as §1

Eubacterium rectale = tested on: Eubacterium rectale
Method in brief: as §1

[3] = tested on: Fusobacterium nucleatum subsp. animalis
Method in brief: as §1

Lactobacillus gasseri = tested on: Lactobacillus gasseri
Method in brief: as §1

Lactobacillus paracasei = tested on: Lactobacillus paracasei
Method in brief: as §1

Odoribacter splanchnicus = tested on: Odoribacter splanchnicus
Method in brief: as §1

[4] = tested on: Parabacteroides distasonis
Method in brief: as §1

Parabacteroides merdae = tested on: Parabacteroides merdae
Method in brief: as §1

Measured: growth AUC

Oc1cc(Cl)c(Cl)cc1Cl
inactive: Akkermansia muciniphila 0.97 | Bacteroides caccae 0.934 | Bacteroides clarus 0.945 | Bacteroides dorei 0.936 | Bacteroides stercoris 0.913 | [1] 0.986 | Bacteroides uniformis 0.992 | [2] 1.02 | Clostridium difficile 0.929 | Collinsella aerofaciens 0.922 | Coprococcus comes 0.983 | Escherichia coli ED1a 0.978 | Escherichia coli IAI1 0.938 | Eubacterium rectale 0.97 | [3] 1 | Lactobacillus gasseri 0.843 | Lactobacillus paracasei 0.971 | Odoribacter splanchnicus 1.12 | [4] 0.962 | Parabacteroides merdae 0.927

COCc1cnc(C2=NC(C)(C(C)C)C(=O)N2)c(C(=O)O)c1 (stereo not given)
inactive: Akkermansia muciniphila 1.12 | Bacteroides caccae 0.971 | Bacteroides clarus 1.03 | Bacteroides dorei 0.918 | Bacteroides stercoris 1 | [1] 0.999 | Bacteroides uniformis 1.01 | [2] 1.22 | Clostridium difficile 0.973 | Collinsella aerofaciens 0.998 | Coprococcus comes 0.971 | Escherichia coli ED1a 1 | Escherichia coli IAI1 0.982 | Eubacterium rectale 1.09 | [3] 1.05 | Lactobacillus gasseri 0.91 | Lactobacillus paracasei 0.934 | Odoribacter splanchnicus 1.05 | [4] 1.03 | Parabacteroides merdae 0.987

COc1c(Cl)ccc(Cl)c1Cl
inactive: Akkermansia muciniphila 1.02 | Bacteroides caccae 0.971 | Bacteroides clarus 0.985 | Bacteroides dorei 0.995 | Bacteroides stercoris 1.19 | [1] 1.01 | Bacteroides uniformis 0.99 | [2] 1.04 | Clostridium difficile 1.01 | Collinsella aerofaciens 0.98 | Coprococcus comes 0.973 | Escherichia coli ED1a 0.967 | Escherichia coli IAI1 0.99 | Eubacterium rectale 1.01 | [3] 1.04 | Lactobacillus gasseri 0.879 | Lactobacillus paracasei 0.937 | Odoribacter splanchnicus 1 | [4] 0.985 | Parabacteroides merdae 0.981

CCOC(=O)C(Cl)Cc1cc(-n2nc(C)n(C(F)F)c2=O)c(F)cc1Cl (stereo not given)
inactive: Akkermansia muciniphila 0.963 | Bacteroides caccae 0.991 | Bacteroides clarus 0.927 | Bacteroides dorei 0.967 | Bacteroides stercoris 0.996 | [1] 0.926 | Bacteroides uniformis 0.936 | [2] 1.02 | Clostridium difficile 0.981 | Collinsella aerofaciens 0.972 | Coprococcus comes 0.963 | Escherichia coli ED1a 0.986 | Escherichia coli IAI1 0.941 | Eubacterium rectale 0.794 | [3] 0.987 | Lactobacillus gasseri 1.01 | Lactobacillus paracasei 0.966 | Odoribacter splanchnicus 0.988 | [4] 0.963 | Parabacteroides merdae 0.925

CC(C)(C)c1cc([N+](=O)[O-])cc([N+](=O)[O-])c1O
active: Bacteroides clarus 0.742
inactive: Akkermansia muciniphila 0.623 | Bacteroides caccae 0.973 | Bacteroides dorei 0.931 | Bacteroides stercoris 1.03 | [1] 0.837 | Bacteroides uniformis 0.876 | [2] 0.964 | Clostridium difficile 0.885 | Collinsella aerofaciens 0.96 | Coprococcus comes 0.859 | Escherichia coli ED1a 0.93 | Escherichia coli IAI1 0.923 | Eubacterium rectale 0.908 | [3] 0.638 | Lactobacillus gasseri 0.852 | Lactobacillus paracasei 0.859 | Odoribacter splanchnicus 0.722 | [4] 0.83 | Parabacteroides merdae 0.942

OC[C@@H](O)[C@H]1O[C@@H]2O[C@H](C(Cl)(Cl)Cl)O[C@@H]2[C@H]1O (mixture of isomers)
inactive: Akkermansia muciniphila 0.979 | Bacteroides caccae 1.02 | Bacteroides clarus 0.978 | Bacteroides dorei 1.04 | Bacteroides stercoris 0.952 | [1] 1.01 | Bacteroides uniformis 1.04 | [2] 0.969 | Clostridium difficile 1.03 | Collinsella aerofaciens 0.975 | Coprococcus comes 0.988 | Escherichia coli ED1a 0.99 | Escherichia coli IAI1 0.986 | Eubacterium rectale 1.05 | [3] 0.83 | Lactobacillus gasseri 1.03 | Lactobacillus paracasei 0.943 | Odoribacter splanchnicus 1.06 | [4] 0.903 | Parabacteroides merdae 0.999

CC(=NCc1ccc(Cl)nc1)NC#N
inactive: Akkermansia muciniphila 1.01 | Bacteroides caccae 1.02 | Bacteroides clarus 1.05 | Bacteroides dorei 1.04 | Bacteroides stercoris 1.1 | [1] 0.99 | Bacteroides uniformis 1.03 | [2] 1.02 | Clostridium difficile 1.03 | Collinsella aerofaciens 1.02 | Coprococcus comes 1 | Escherichia coli ED1a 1.02 | Escherichia coli IAI1 1.03 | Eubacterium rectale 1 | [3] 1.09 | Lactobacillus gasseri 0.997 | Lactobacillus paracasei 1.03 | Odoribacter splanchnicus 1.04 | [4] 0.999 | Parabacteroides merdae 0.968

CCc1cnc(C2=NC(C)(C(C)C)C(=O)N2)c(C(=O)O)c1 (stereo not given)
inactive: Akkermansia muciniphila 0.891 | Bacteroides caccae 1.01 | Bacteroides clarus 0.971 | Bacteroides dorei 0.951 | Bacteroides stercoris 0.985 | [1] 0.981 | Bacteroides uniformis 1.01 | [2] 0.937 | Clostridium difficile 0.993 | Collinsella aerofaciens 0.983 | Coprococcus comes 0.975 | Escherichia coli ED1a 0.995 | Escherichia coli IAI1 1 | Eubacterium rectale 0.962 | [3] 0.981 | Lactobacillus gasseri 1.04 | Lactobacillus paracasei 0.924 | Odoribacter splanchnicus 0.961 | [4] 0.989 | Parabacteroides merdae 1.01

CCSCCSP(=S)(OC)OC
inactive: Akkermansia muciniphila 1.09 | Bacteroides caccae 1.02 | Bacteroides clarus 0.996 | Bacteroides dorei 0.996 | Bacteroides stercoris 1.07 | [1] 0.992 | Bacteroides uniformis 1.01 | [2] 1.03 | Clostridium difficile 1.03 | Collinsella aerofaciens 1.09 | Coprococcus comes 1.1 | Escherichia coli ED1a 1.01 | Escherichia coli IAI1 1 | Eubacterium rectale 0.899 | [3] 1.05 | Lactobacillus gasseri 1.06 | Lactobacillus paracasei 1.01 | Odoribacter splanchnicus 1.07 | [4] 1.05 | Parabacteroides merdae 0.988

O=C1CCc2cccc3c2N1CC3
inactive: Akkermansia muciniphila 1.04 | Bacteroides caccae 0.874 | Bacteroides clarus 0.964 | Bacteroides dorei 0.974 | Bacteroides stercoris 1.14 | [1] 0.883 | Bacteroides uniformis 0.98 | [2] 1.03 | Clostridium difficile 1.03 | Collinsella aerofaciens 0.954 | Coprococcus comes 1.03 | Escherichia coli ED1a 1 | Escherichia coli IAI1 0.966 | Eubacterium rectale 1.06 | [3] 1.08 | Lactobacillus gasseri 0.889 | Lactobacillus paracasei 0.983 | Odoribacter splanchnicus 1.04 | [4] 1.03 | Parabacteroides merdae 0.971

CCOP(=S)(OCC)SCS(=O)(=O)CC
inactive: Akkermansia muciniphila 1.08 | Bacteroides caccae 0.96 | Bacteroides clarus 1.01 | Bacteroides dorei 0.977 | Bacteroides stercoris 1.09 | [1] 0.996 | Bacteroides uniformis 0.984 | [2] 0.951 | Clostridium difficile 1.01 | Collinsella aerofaciens 1.02 | Coprococcus comes 1.02 | Escherichia coli ED1a 1.01 | Escherichia coli IAI1 0.992 | Eubacterium rectale 1.07 | [3] 1.14 | Lactobacillus gasseri 0.95 | Lactobacillus paracasei 0.967 | Odoribacter splanchnicus 0.993 | [4] 0.999 | Parabacteroides merdae 0.974

COP(=S)(OC)Oc1ccc(S(C)(=O)=O)c(C)c1
inactive: Akkermansia muciniphila 0.98 | Bacteroides caccae 0.994 | Bacteroides clarus 1 | Bacteroides dorei 0.974 | Bacteroides stercoris 1.04 | [1] 0.994 | Bacteroides uniformis 0.964 | [2] 0.831 | Clostridium difficile 0.985 | Collinsella aerofaciens 1.01 | Coprococcus comes 1.03 | Escherichia coli ED1a 0.991 | Escherichia coli IAI1 0.985 | Eubacterium rectale 1 | [3] 1.1 | Lactobacillus gasseri 0.901 | Lactobacillus paracasei 1.01 | Odoribacter splanchnicus 1.03 | [4] 0.987 | Parabacteroides merdae 0.993

COc1ccc(C(c2ccc(OC)cc2)C(Cl)(Cl)Cl)cc1
inactive: Akkermansia muciniphila 0.973 | Bacteroides caccae 0.92 | Bacteroides clarus 0.849 | Bacteroides dorei 0.926 | Bacteroides uniformis 0.813 | [2] 0.926 | Clostridium difficile 0.988 | Collinsella aerofaciens 0.975 | Coprococcus comes 0.978 | Escherichia coli ED1a 1.04 | Escherichia coli IAI1 0.967 | Eubacterium rectale 0.882 | [3] 1.06 | Lactobacillus gasseri 1.13 | Lactobacillus paracasei 1.02 | Odoribacter splanchnicus 1 | [4] 0.938 | Parabacteroides merdae 0.71
active: Bacteroides stercoris 0.49 | [1] 0.776

COP(N)(=S)Oc1ccccc1C(=O)OC(C)C (stereo not given)
inactive: Akkermansia muciniphila 1.19 | Bacteroides caccae 1.02 | Bacteroides clarus 0.981 | Bacteroides dorei 0.893 | Bacteroides stercoris 0.979 | [1] 0.998 | Bacteroides uniformis 0.999 | [2] 1.03 | Clostridium difficile 0.993 | Collinsella aerofaciens 0.993 | Coprococcus comes 1.03 | Escherichia coli ED1a 0.969 | Escherichia coli IAI1 0.982 | Eubacterium rectale 1.04 | [3] 0.97 | Lactobacillus gasseri 0.906 | Lactobacillus paracasei 0.944 | Odoribacter splanchnicus 0.898 | [4] 0.877 | Parabacteroides merdae 0.986

CC1=NNC(=O)N(/N=C/c2cccnc2)C1
inactive: Akkermansia muciniphila 0.995 | Bacteroides caccae 1.01 | Bacteroides clarus 0.98 | Bacteroides dorei 1.04 | Bacteroides stercoris 1.01 | [1] 1.02 | Bacteroides uniformis 1.04 | [2] 0.993 | Clostridium difficile 1.07 | Collinsella aerofaciens 1.1 | Coprococcus comes 1.02 | Escherichia coli ED1a 0.993 | Escherichia coli IAI1 0.991 | Eubacterium rectale 1 | [3] 1.02 | Lactobacillus gasseri 1.01 | Lactobacillus paracasei 0.988 | Odoribacter splanchnicus 1.03 | [4] 1.01 | Parabacteroides merdae 0.996

COC(=O)C(C)N(C(=O)c1ccco1)c1c(C)cccc1C (stereo not given)
inactive: Akkermansia muciniphila 1.07 | Bacteroides caccae 0.872 | Bacteroides clarus 0.984 | Bacteroides dorei 0.85 | Bacteroides stercoris 0.985 | Bacteroides uniformis 0.88 | [2] 1.1 | Clostridium difficile 0.941 | Collinsella aerofaciens 0.913 | Coprococcus comes 0.96 | Escherichia coli ED1a 0.971 | Escherichia coli IAI1 0.981 | Eubacterium rectale 1.06 | [3] 1.04 | Lactobacillus gasseri 0.86 | Lactobacillus paracasei 1.06 | Odoribacter splanchnicus 0.938 | [4] 1 | Parabacteroides merdae 0.918
active: [1] 0.727
